PubChem BioAssay (NCI)
About 83,000 compounds went through this panel and 20% of them were active in at least one assay; those are over-represented in the sample as a whole.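 Each cell line was grown in a 96-well plate and treated with one concentration of compound for 48 hours. Values below 10 were considered active.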 Activity calls are given as the source filed them.

Key:
Assay in all cases: NCI-60 one-dose screen, 48 h (100 = growth as untreated, 0 = no growth, -100 = all killed)
Conditions in all cases: 10 µM unless noted
SR leukemia = system: SR leukemia
RPMI-8226 leukemia = system: RPMI-8226 leukemia
OVCAR-8 ovarian = system: OVCAR-8 ovarian
OVCAR-5 ovarian = system: OVCAR-5 ovarian
OVCAR-4 ovarian = system: OVCAR-4 ovarian
SK-OV-3 ovarian = system: SK-OV-3 ovarian
OVCAR-3 ovarian = system: OVCAR-3 ovarian
NCI/ADR-RES ovarian = system: NCI/ADR-RES ovarian
T-47D breast = system: T-47D breast
BT-549 breast = system: BT-549 breast
MDA-MB-435 melanoma = system: MDA-MB-435 melanoma
SW-620 colon = system: SW-620 colon
MCF7 breast = system: MCF7 breast
HCT-116 colon = system: HCT-116 colon
KM12 colon = system: KM12 colon
HCC-2998 colon = system: HCC-2998 colon
HS 578T breast = system: HS 578T breast
IGROV1 ovarian = system: IGROV1 ovarian

Measured: growth

COc1ccc(CNC(=O)c2c(C)n([O-])c3ccc(OC)cc3[n+]2=O)cc1
inactive: SR leukemia 90.4% | RPMI-8226 leukemia 94% | OVCAR-8 ovarian 87% | OVCAR-5 ovarian 103% | OVCAR-4 ovarian 105% | SK-OV-3 ovarian 126% | OVCAR-3 ovarian 187% | NCI/ADR-RES ovarian 21.3% | T-47D breast 115% | BT-549 breast 83.5% | MDA-MB-435 melanoma 115% | SW-620 colon 107% | MCF7 breast 101% | HCT-116 colon 106% | KM12 colon 97.1%

O=c1[nH]cc(Nc2cc(Cl)c3nonc3c2[N+](=O)[O-])c(=O)[nH]1
active: MDA-MB-435 melanoma -41.2%
inactive: SR leukemia 100% | RPMI-8226 leukemia 96.2% | OVCAR-8 ovarian 98.4% | OVCAR-5 ovarian 98.1% | OVCAR-4 ovarian 121% | SK-OV-3 ovarian 104% | OVCAR-3 ovarian 123% | NCI/ADR-RES ovarian 96% | T-47D breast 101% | BT-549 breast 114% | SW-620 colon 89.8% | MCF7 breast 109% | HCT-116 colon 99.1% | HCC-2998 colon 90.6%

COc1ccc2cc(-c3nc4ccccc4[nH]3)c(=O)oc2c1
inactive: SR leukemia 36.5% | RPMI-8226 leukemia 115% | OVCAR-8 ovarian 101% | OVCAR-5 ovarian 101% | OVCAR-4 ovarian 99.3% | SK-OV-3 ovarian 104% | OVCAR-3 ovarian 106% | HS 578T breast 125% | NCI/ADR-RES ovarian 93% | T-47D breast 92.9% | BT-549 breast 101% | MDA-MB-435 melanoma 108% | SW-620 colon 95.5% | HCT-116 colon 93% | HCC-2998 colon 78.3%

CCOC1Oc2ccccc2C(=O)/C1=N/c1nccs1 (centres undefined)
inactive: SR leukemia 57.1% | RPMI-8226 leukemia 36.3% | OVCAR-8 ovarian 114% | OVCAR-5 ovarian 99.1% | OVCAR-4 ovarian 94.5% | SK-OV-3 ovarian 97.7% | OVCAR-3 ovarian 64.7% | NCI/ADR-RES ovarian 87.9% | T-47D breast 66.5% | BT-549 breast 77.1% | MDA-MB-435 melanoma 104% | SW-620 colon 87.1% | MCF7 breast 79.1% | HCT-116 colon 92.9% | HCC-2998 colon 99.7% | KM12 colon 93.5%

Nc1nc(Nc2ccccc2SSc2ccccc2Nc2nc(N)nc(-c3ccc(I)cc3)n2)nc(-c2ccc(I)cc2)n1
inactive: SR leukemia 13.9% | RPMI-8226 leukemia 61.4% | OVCAR-8 ovarian 60.2% | OVCAR-5 ovarian 84.9% | OVCAR-4 ovarian 107% | IGROV1 ovarian 50.3% | OVCAR-3 ovarian 94.1% | HS 578T breast 89.1% | NCI/ADR-RES ovarian 49.6% | T-47D breast 67.1% | BT-549 breast 70.8% | MDA-MB-435 melanoma 86.7% | SW-620 colon 94.3% | MCF7 breast 76% | HCT-116 colon 50.1% | HCC-2998 colon 105% | KM12 colon 37.2%

CCCn1c(N)c(C(=O)CNc2ccc(I)cc2)c(=O)[nH]c1=O
inactive: SR leukemia 139% | RPMI-8226 leukemia 29.1% | OVCAR-8 ovarian 49.5% | OVCAR-5 ovarian 137% | OVCAR-4 ovarian 74.4% | SK-OV-3 ovarian 56% | OVCAR-3 ovarian 64.9% | HS 578T breast 44.3% | NCI/ADR-RES ovarian 77.1% | T-47D breast 94.9% | MDA-MB-435 melanoma 51.1% | SW-620 colon 35.3% | MCF7 breast 57.1% | HCT-116 colon 32.3% | HCC-2998 colon 74.2%

O=c1oc2c(cc1-c1ccc([N+](=O)[O-])cc1)C(O)Oc1ccccc1-2 (centres undefined)
inactive: SR leukemia 56.2% | RPMI-8226 leukemia 50.2% | OVCAR-8 ovarian 94.7% | OVCAR-5 ovarian 82.1% | OVCAR-4 ovarian 86.4% | SK-OV-3 ovarian 99.6% | OVCAR-3 ovarian 111% | HS 578T breast 102% | NCI/ADR-RES ovarian 72.2% | T-47D breast 75.3% | BT-549 breast 97.1% | MDA-MB-435 melanoma 89.3% | SW-620 colon 91.9% | MCF7 breast 90.8% | HCT-116 colon 94.8% | HCC-2998 colon 94.3% | KM12 colon 95.4%

CCNCCCn1c2c(c3ccc(F)cc3c1=O)C(=O)c1cc(OC)cnc1-2
inactive: HS 578T breast 14.9%
active: SR leukemia -4.37% | RPMI-8226 leukemia -25.7% | OVCAR-8 ovarian -15.1% | OVCAR-5 ovarian 3.24% | OVCAR-4 ovarian -4.39% | IGROV1 ovarian 2.58% | OVCAR-3 ovarian -16.9% | NCI/ADR-RES ovarian -29.4% | T-47D breast -10.8% | BT-549 breast -22.7% | MDA-MB-435 melanoma 1.77% | SW-620 colon -16.1% | MCF7 breast -4.74% | HCT-116 colon -62.1% | HCC-2998 colon -56.1% | KM12 colon 1.84%

CC(=O)c1nn(-c2ccccc2)c(=Nc2ccccc2)cc1C
inactive: SR leukemia 99.3% | RPMI-8226 leukemia 100% | OVCAR-8 ovarian 96.7% | OVCAR-5 ovarian 90.5% | OVCAR-4 ovarian 96.9% | SK-OV-3 ovarian 108% | OVCAR-3 ovarian 113% | HS 578T breast 114% | NCI/ADR-RES ovarian 100% | T-47D breast 88.2% | BT-549 breast 99% | MDA-MB-435 melanoma 112% | SW-620 colon 104% | MCF7 breast 93.4% | HCT-116 colon 98.2% | HCC-2998 colon 100% | KM12 colon 99%

Cc1n(Cc2ccc3ccccc3c2)c2ccccc2[n+]1Cc1ccc2ccccc2c1
active: SR leukemia -35.5% | RPMI-8226 leukemia -57.7% | OVCAR-8 ovarian -31.1% | OVCAR-5 ovarian -46.4% | OVCAR-4 ovarian -7.76% | IGROV1 ovarian -61.8% | OVCAR-3 ovarian -78.1% | HS 578T breast -0.489% | T-47D breast -3.2% | BT-549 breast -79.7% | MDA-MB-435 melanoma -72.8% | SW-620 colon -60.7% | MCF7 breast -70.9% | HCT-116 colon -91% | HCC-2998 colon -87% | KM12 colon -77.7%
inactive: NCI/ADR-RES ovarian 82.4%

CC[n+]1c(/C=C/c2ccc(N3CCCC3)cc2)cccc1/C=C/c1ccc(N2CCCC2)cc1
active: RPMI-8226 leukemia -41.1% | OVCAR-8 ovarian -87.3% | OVCAR-5 ovarian -80.1% | OVCAR-4 ovarian -73.8% | SK-OV-3 ovarian -95.6% | OVCAR-3 ovarian -90.1% | HS 578T breast -70.2% | NCI/ADR-RES ovarian -68.6% | BT-549 breast -89.7% | MDA-MB-435 melanoma -70.7% | SW-620 colon -88.1% | MCF7 breast -85.5% | HCT-116 colon -54.7% | HCC-2998 colon -82.5%
inactive: SR leukemia 57.2%

NC(=N\N=C/Cc1ccccc1)/C(N)=N\N=C\Cc1ccccc1
inactive: SR leukemia 81.5% | RPMI-8226 leukemia 101% | OVCAR-8 ovarian 107% | OVCAR-5 ovarian 98.8% | OVCAR-4 ovarian 100% | SK-OV-3 ovarian 113% | OVCAR-3 ovarian 110% | HS 578T breast 105% | T-47D breast 91.7% | BT-549 breast 104% | MDA-MB-435 melanoma 107% | SW-620 colon 104% | MCF7 breast 101% | HCT-116 colon 108% | KM12 colon 104%

Oc1ccc(/C=N/Nc2nc3ccccc3s2)c(O)c1
active: SR leukemia 6.63% | SK-OV-3 ovarian 8.68%
inactive: RPMI-8226 leukemia 37.4% | OVCAR-8 ovarian 26.6% | OVCAR-5 ovarian 47.1% | OVCAR-4 ovarian 21.5% | OVCAR-3 ovarian 18.6% | HS 578T breast 49.2% | NCI/ADR-RES ovarian 17.7% | T-47D breast 26.8% | BT-549 breast 43.8% | MDA-MB-435 melanoma 39.7% | SW-620 colon 41.9% | MCF7 breast 26.5% | HCT-116 colon 25.2% | KM12 colon 15.7%

Cc1cc(C)nc(NS(=O)(=O)c2ccc(Nc3nc4nc(SCc5ccccc5)nc(-c5ccc(O)cc5)c4c(=O)[nH]3)cc2)n1
inactive: SR leukemia 85.7% | RPMI-8226 leukemia 66.7% | OVCAR-8 ovarian 97% | OVCAR-5 ovarian 96.2% | OVCAR-4 ovarian 104% | SK-OV-3 ovarian 94.9% | OVCAR-3 ovarian 120% | HS 578T breast 103% | T-47D breast 79.1% | BT-549 breast 107% | MDA-MB-435 melanoma 94.9% | SW-620 colon 101% | MCF7 breast 104% | HCT-116 colon 103% | HCC-2998 colon 100% | KM12 colon 107%

COc1ccc(CCN2C(=O)CCC3=C2CCCC3=O)cc1OC
inactive: SR leukemia 101% | RPMI-8226 leukemia 98.1% | OVCAR-8 ovarian 102% | OVCAR-5 ovarian 104% | OVCAR-4 ovarian 102% | IGROV1 ovarian 108% | OVCAR-3 ovarian 120% | HS 578T breast 94.6% | NCI/ADR-RES ovarian 98.2% | T-47D breast 104% | BT-549 breast 104% | MDA-MB-435 melanoma 103% | SW-620 colon 107% | MCF7 breast 92.6% | HCT-116 colon 100% | HCC-2998 colon 103%

Oc1c(Cl)cc(Oc2cc(Cl)c(O)c(CN3CCOCC3)c2)cc1CN1CCOCC1
inactive: SR leukemia 80.2% | RPMI-8226 leukemia 91% | OVCAR-8 ovarian 94.8% | OVCAR-5 ovarian 98% | OVCAR-4 ovarian 88.2% | SK-OV-3 ovarian 101% | OVCAR-3 ovarian 94.5% | HS 578T breast 93.5% | NCI/ADR-RES ovarian 84.8% | T-47D breast 69.7% | BT-549 breast 96.5% | MDA-MB-435 melanoma 101% | SW-620 colon 98.3% | MCF7 breast 94.4% | HCT-116 colon 87% | KM12 colon 102%

O=C(/C=C(\Nc1ccccc1)c1ccccc1)c1cn(-c2ccc([N+](=O)[O-])cc2)nn1
inactive: SR leukemia 69.4% | RPMI-8226 leukemia 84% | OVCAR-8 ovarian 53.5% | OVCAR-5 ovarian 116% | OVCAR-4 ovarian 87.9% | SK-OV-3 ovarian 106% | OVCAR-3 ovarian 112% | HS 578T breast 63% | NCI/ADR-RES ovarian 111% | T-47D breast 96.4% | BT-549 breast 110% | MDA-MB-435 melanoma 102% | SW-620 colon 93.2% | MCF7 breast 103% | HCT-116 colon 92.1% | HCC-2998 colon 103% | KM12 colon 110%

O=C(COc1cccc(/C=C2\Cc3ccccc3C2=O)c1)c1ccc(Cl)cc1
inactive: SR leukemia 111% | RPMI-8226 leukemia 90.2% | OVCAR-8 ovarian 90.4% | OVCAR-5 ovarian 103% | OVCAR-4 ovarian 90.1% | SK-OV-3 ovarian 130% | OVCAR-3 ovarian 120% | NCI/ADR-RES ovarian 93.5% | T-47D breast 80% | BT-549 breast 99.4% | MDA-MB-435 melanoma 114% | SW-620 colon 97.2% | MCF7 breast 78% | HCT-116 colon 100% | HCC-2998 colon 102% | KM12 colon 105%

O=C1c2cccc(NCCN=Cc3ccccc3O)c2C(=O)c2c(NCCN=Cc3ccccc3O)cccc21
active: SR leukemia -20.9% | RPMI-8226 leukemia -9.08% | OVCAR-4 ovarian 2.43% | HS 578T breast 4.31% | SW-620 colon 0.678% | MCF7 breast 3.69% | HCT-116 colon 7.91% | HCC-2998 colon 2.57% | KM12 colon 6.07%
inactive: OVCAR-8 ovarian 17% | OVCAR-5 ovarian 15.9% | SK-OV-3 ovarian 29% | OVCAR-3 ovarian 11.1% | NCI/ADR-RES ovarian 93.9% | BT-549 breast 49% | MDA-MB-435 melanoma 24.7%
